The panel holds about 83,000 compounds, 20% with a hit somewhere; the sample as a whole holds those more often.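 Assay: single dose, 48 h. Readout: percent growth (0 = no net growth; negative = cell death). Active: <10.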 Unmarked numbers belong to inactive results. Active and inactive are the calls of the source.

The test relates to HL-60(TB) leukemia. Description: NCI-60 one-dose screen, 48 h (100 = growth as untreated, 0 = no growth, -100 = all killed). The following applies: 10 µM unless noted.
Take `COc1ccc(-c2cnc3ccnn3c2-c2cc(OC)c(OC)c(OC)c2)cc1`: the growth is -22% (active).
The same measure for `CC(O)(CO)c1ccccc1` (stereo not drawn): 116%.
For the molecule `c1ccc2cc(Cn3cc(CSc4nc5ccccc5s4)nn3)ccc2c1`, the growth was 102%.

The values above are taken from PubChem BioAssay (NCI).
